Hits are enriched below; roughly 4% of the tested compounds scored in any of these assays.
D1 agonist: agonists of human D1 dopamine receptor. P21728. HEK293 T-REx D1 cells, calcium flux, agonist mode. activation, % at 2 µM. 360,000 tested, 1% active; also: 0% is about no effect
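Tetracycline-induced HEK293 TREx D1 cells, force-coupled to calcium signalling, were dye-loaded with a no-wash calcium kit. Compound was pin-added after a 10 s baseline. Fluorescence was read kinetically at 1 cycle/s for 180 s, with calcium rises flagged as agonism.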
D1 antag: antagonists of human D1 dopamine receptor | activity change, negative = inhibition, % at 10 µM | 360,000 tested, 3.2% active | HEK293 TREx D1 cells, calcium flux, dopamine EC80; stronger effect = lower value | P21728; in the data active = activity change below about -30%; also: % is scaled to controls: 0 for no effect and ±100 for the full control effect
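After overnight tetracycline induction at 30 C, force-coupled D1 HEK293 cells took up a no-wash calcium dye at room temperature. Compounds were added and monitored 180 s, and the response to EC80 dopamine was then recorded.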
Glioma ERSR ind: inducers of ER stress response in human glioma cells. Potency, µM, for the others: at the top dose activation, actives largely listed as activators. 420,000 tested, 0.02% active. AID 602332. U87-MG GRP78 promoter luciferase reporter, 16 h; active = well fitted activation curve with a large enough effect; inconclusive = small, poorly fitted or top-dose-only effect; inactive = no such curve, though single readings can be large or run the other way; also: potency is read from the fitted curve at half-maximal effect; series mostly up to about 76 µM; % of control where 0% means no effect; nearly all actives have a fitted effect of over 35% in size
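Stably transfected U87-MG human glioma cells carrying a GRP78-based luminescent sensor were seeded at 1000 cells/well, pin-dosed with compounds and incubated 16 h. Luciferase reagent was then added, and end-point luminescence was read after 10 min at room temperature.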
D1 potentiator: potentiators of human D1 dopamine receptor; HEK293 TREx D1 cells, calcium flux, dopamine EC20 potentiation; P21728; potentiation, % at 10 µM; AID 504651; 360,000 tested, 0.036% active; in the data active = potentiation above about 30%; also: 0% is about no effect
TRHR agonist: activates the human TRH receptor; P34981; TRHR cells, calcium flux fluo-8, FDSS agonist mode; 360,000 tested, 0.18% active; activation, % at 2 µM; also: 0% is about no effect
Target sequence (P34981 whole entry, looked up): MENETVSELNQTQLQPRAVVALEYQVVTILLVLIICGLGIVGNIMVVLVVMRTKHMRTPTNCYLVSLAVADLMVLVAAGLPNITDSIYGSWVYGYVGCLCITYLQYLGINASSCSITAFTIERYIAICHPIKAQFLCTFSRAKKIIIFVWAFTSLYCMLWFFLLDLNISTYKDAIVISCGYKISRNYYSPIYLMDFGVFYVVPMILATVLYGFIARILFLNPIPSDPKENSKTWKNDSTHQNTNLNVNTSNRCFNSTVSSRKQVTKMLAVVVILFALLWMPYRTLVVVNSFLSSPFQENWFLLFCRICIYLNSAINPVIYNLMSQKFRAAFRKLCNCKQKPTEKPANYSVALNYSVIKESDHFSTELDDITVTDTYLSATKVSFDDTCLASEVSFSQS
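In this calcium-flux screen, cells bearing human TRHR are dye-loaded with fluo-8, baselined for 10 cycles, then exposed to library compounds; positive kinetic calcium responses during the agonist phase mark hits, with TRH as control.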
TRHR PAM: allosteric enhancers of human TRH receptor. 360,000 tested, 0.66% active. TRHR cells, fluo-8 calcium fluorescence, EC20 TRH enhancement. enhancement, % at 2 µM. AID 493056; in the data active = enhancement above about 30%; also: 0% is about no effect
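TRHR-expressing cells loaded with fluo-8 calcium dye were read kinetically (ex 480/em 530) during compound addition, then stimulated with an EC20 of TRH (10 nM final). Enhancement of the Gq-mediated intracellular calcium response was scored.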
* = called active by the depositor; ? = inconclusive; nt = no result shown. Rule as the data show it, unless noted: active = activation above about 30%; inactive = the rest.

SMILES	D1 agonist	D1 antag	Glioma ERSR ind	D1 potentiator	TRHR agonist	TRHR PAM
CCCCCCCCCC[N+](C)(C)CCCCCCCCCC	nt	nt	-12.3%	nt	nt	nt
O=c1cc(-c2ccc(O)c(O)c2)oc2cc(O)cc(O)c12	7.8	23.1	?	3.6	0.4	0.7
Cn1cc(C(=O)N2CCCCC2)c2ccccc21	2.4	-30.3*	-1.6%	-3.4	0.7	1.6
CCN(CC)c1ccc(N=Cc2c(O)n(-c3ccc(Cl)cc3)c(=O)[nH]c2=O)cc1	6.4	-37.6*	1.4%	-5.6	2.2	-1.1
Nc1c2c(nc3sc4c(c13)CCCCC4)CCCC2	20.1	-41.6*	-1.8%	-12.5	-1.7	3.3
COc1ccc2[nH]c(C)c(CCNCc3cc(OC)c(OC)c(OC)c3)c2c1	9.2	-6.7	-1.2%	-1.9	-0.8	0.5
Cc1cc(OCc2ccc([N+](=O)[O-])cc2)c2c3c(c(=O)oc2c1)CCCC3	2.4	-30.1*	0.1%	4.9	-0.1	-9.1
Cc1ccc(CN2CCN(Cc3ccccc3F)CC2)cc1	-1.6	6.0	-2.0%	-1.4	-0.2	-3.9
CN(c1ccc(O)cc1)c1ccc([N+](=O)[O-])c2nonc12	nt	nt	-2.5%	nt	nt	nt
CN1C(=O)C(=Cc2ccc(N3CCOCC3)o2)C(=O)N(C)C1=O	45.2*	14.8	1.6%	-2.5	-0.1	14.0
O=Cc1c(C(=O)O)n(Cc2ccc(Cl)cc2)c2ccccc12	54.4*	7.2	-3.2%	-2.5	20.4	5.7
CN(CC(=O)N[C@H](CO)Cc1ccccc1)C(=O)[C@H](CCS(C)=O)NC(=O)[C@@H](N)Cc1ccc(O)cc1 (stereo partly specified)	nt	nt	-2.8%	nt	nt	nt
O=[N+]([O-])c1ccc(NCc2ccccc2)c2nonc12	592.8*	-59.4*	-3.5%	-2.5	215.0*	-27.9
CCCCCc1nc2c(c(=O)c3ccccc3n2C)c(=O)n1C1CCCCCC1	190.9*	-54.9*	-5.6%	7.1	22.7	-6.6
CCN(CC)C(=O)c1ccc(NC(=O)c2cccc(S(=O)(=O)N3CCN(Cc4ccccc4)CC3)c2)cc1	4.9	-32.3*	-5.5%	-6.7	0.4	-1.6
CC(C)(C)P(=O)(NCc1ccccc1)c1ccccc1 (stereo unspecified)	6.0	9.7	-3.5%	-0.6	2.5	4.6
CN1C(=O)COc2c(C(=O)NC3CN4CCC3CC4)cc(Cl)cc21 (stereo unspecified)	-1.3	3.7	-3.3%	-1.4	0.0	2.2
COc1ccc(CNCCc2ccc(Cl)cc2)c(OC)c1OC	19.9	-69.8*	-3.9%	-0.5	2.3	2.9
C=CCn1c(O)c(C=Nc2ccc(N(CC)CC)cc2)c(=O)[nH]c1=O	30.8*	-4.9	-1.0%	-3.8	11.3	7.9
c1cc(C2N3CCCN2CC3)ccn1 (stereo unspecified)	3.2	-44.3*	0.9%	8.6	-0.6	4.8
CCN(CC)C(=O)c1ccc(NC(=O)c2cc(S(=O)(=O)N3CCCCCC3)ccc2OC)cc1	1.5	12.7	-0.4%	14.8	0.0	-5.8
COC(=O)C(O)(c1ccc(N(C)C(=O)COc2ccccc2)cc1)C(F)(F)F (stereo unspecified)	6.8	-8.6	-3.1%	-6.8	1.0	4.6
Cn1c(O)c(C=Nc2ccc(Br)cc2)c(=O)n(C)c1=O	0.9	-10.0	-4.2%	-15.4	-1.1	-2.7
Ic1ccccc1CNC1C2CCN(CC2)C1C(c1ccccc1)c1ccccc1 (stereo unspecified)	nt	nt	-14.2%	nt	nt	nt
O=c1c(O)c(-c2ccc(O)c(O)c2)oc2cc(O)cc(O)c12	3.2	34.5	?	-3.1	5.9	62.6*
SMILES	D1 agonist	D1 antag	Glioma ERSR ind	D1 potentiator	TRHR agonist	TRHR PAM
Cc1cc2c(C(F)(F)F)cc(=O)oc2c2c1NCCC2	112.8*	-9.3	-2.2%	3.6	90.8*	21.4
BrCC1C[n+]2c(SCc3ccccc3)nc3sc4c(c3c2O1)CCCC4 (stereo unspecified)	4.0	5.5	-1.6%	6.2	0.0	4.7
O=S1(=O)N(CCN2CC=C(c3c[nH]c4cc(F)ccc34)CC2)c2cccc3c2N1CCC3	1.1	-40.9*	-4.4%	-7.9	1.3	-9.8
O=c1c(C=NCCN2CCNCC2)c(O)n(C2CCCCC2)c(=O)n1C1CCCCC1	1.4	17.4	-3.5%	-2.2	0.0	6.3
O=C(Nc1ccccc1Cl)OC1CN2CCC1CC2 (stereo unspecified)	13.9	-37.6*	1.8%	-6.2	3.8	-2.7
COC(=O)C1=C(c2cccc(OCc3ccccc3)c2)C[C@@H]2CC[C@H]1N2C(=O)NCc1ccc(C(F)(F)F)cc1	3.9	-24.4	-4.4%	-2.4	0.3	-3.3
CN1CC[C@@]23CCCC[C@@H]2[C@@H]1Cc1ccc(O)cc13	7.3	-32.4*	-3.3%	-2.6	-0.6	-3.1
CNC(=S)N1CCn2cccc2C1c1cccnc1 (stereo unspecified)	3.4	-32.7*	-4.3%	2.5	0.6	1.7
Cc1ccc(S(=O)(=O)Oc2ccccc2C=C2C(=O)NC(=O)NC2=O)cc1	nt	nt	3.5%	nt	nt	nt
COc1cc(C2c3cc4c(c(O)c3CC3COC(=O)C32)OCO4)cc(OC)c1O (stereo unspecified)	nt	nt	-5.8%	nt	nt	nt
c1ccc2c(CCNCc3ccc4c(c3)OCO4)c[nH]c2c1	98.6*	-42.7*	-2.2%	-2.0	-0.2	6.2
COc1ccc2c(c1)/C(=C/c1cnc[nH]1)C(=O)N2	0.6	-34.1*	-7.1%	-2.1	0.2	15.8
CCC(C)(C)c1ccc(O)cc1	-2.1	nt	-2.5%	0.9	0.3	-1.0
CC1CN1P(=S)(c1ccccc1)N1CC1C (stereo unspecified)	nt	nt	-4.1%	nt	nt	nt
NC(=O)CSc1nnc([C@@H](N)Cc2c[nH]c3ccccc23)o1	5.6	-44.2*	2.3%	-5.5	-0.1	-4.9
O=[N+]([O-])c1ccc(N2CCNCC2)cc1N1CCCCC1	8.5	-10.8	-2.1%	1.1	1.2	9.9
COc1cc(C(=O)NN=Cc2ccc(N(CCCl)CCCl)cc2)cc(OC)c1OC	nt	nt	-3.9%	nt	nt	nt
COc1cc(OC)c(OC)cc1CNCCc1ccc(OC)c(OC)c1	2.4	-3.8	-1.4%	-0.8	-0.4	0.8
CC1CCN(C(=O)c2ccc(N3CC4CC(C3)c3cccc(=O)n3C4)c([N+](=O)[O-])c2)CC1 (stereo unspecified)	0.4	-13.8	0.4%	4.5	-0.1	6.5
O=[N+]([O-])c1ccc(N2CCCCC2)c2ncccc12	2.9	6.2	0.0%	2.0	-0.6	-11.4
C=C1C2C[C@H](O)C(C)(C)[C@@]2(O)[C@H](O)C[C@]23C[C@@](C)(O)[C@H](CC[C@H]12)[C@H]3OC(C)=O (stereo partly specified)	0.4	-34.0*	-4.7%	-2.6	-0.2	1.1
CC[C@]1(c2cccc(O)c2)CCCCN(C)C1	nt	nt	-1.6%	nt	nt	nt
Ic1ccccc1CN[C@@H]1C2CCN(CC2)[C@@H]1C(c1ccccc1)c1ccccc1	83.5*	-31.2*	-3.0%	23.6	-0.5	8.5
Cc1cc(/C=C2/C(=O)NC(=O)N(C)C2=O)c(C)n1-c1ccccc1	2.1	2.9	0.6%	-0.3	1.0	-2.2
CS(=O)(=O)N1CCCC(C(=O)N2CCC3(CC2)OCCO3)C1 (stereo unspecified)	0.8	-33.8*	-2.9%	-0.7	-0.1	10.5

High-throughput results: PubChem BioAssay, National Center for Advancing Translational Sciences (NCATS)
